Rows were chosen to be rich in hits. Some 10% of all compounds tested hit in one or more screens of this group.
NIH3T3 tox: cytotoxic compounds in NIH 3T3 cells; NIH 3T3 viability, CellTiter-Glo ATP luminescence, 48-72 h; AID 1345082; Potency, µM (titrated, usually from 96.7 µM), inactives show top-dose activity change, negative = cytotoxicity, usual class: inhibitors; 94,000 tested, 4.3% active; also: nearly all actives have a fitted effect of over 55% in size
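Cytotoxicity was measured by CellTiter-Glo ATP luminescence after 48 or 72 h compound exposure at 37 °C. Mouse NIH 3T3 fibroblasts were seeded at 400 cells/well and dosed by 23 nL pin transfer.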
hNpr1 antagonist: human Npr1 receptor antagonism. HEK293 hNpr1 GloSensor cGMP, ANP-stimulated luminescence. Potency, µM (doses to about 46.3 µM), inactives show top-dose activity change, negative = inhibition, usual class: inhibitors. 76,000 tested, 1.6% active. AID 1347048; calls by dose curve; also: nearly all actives have a fitted effect of over 60% in size
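HEK293 cells stably expressing human Npr1 and cGMP GloSensor pGS-40F, loaded 2 h with 2% GloSensor reagent, given compound 30 min at room temperature. Luminescence read before and 20 min after 0.1 nM hNppA.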
Luciferase inh: Photinus pyralis luciferase inhibition | 76,000 tested, 2.5% active | Potency, µM (doses to about 115 µM), usual class: inhibitors | purified P. pyralis luciferase, luminescence, biochemical | P08659; also: nearly all actives have a fitted effect of over 65% in size
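Purified 10nM P. pyralis luciferase with 10uM D-luciferin and 10uM ATP in 50mM Tris acetate pH 7.5, 10mM Mg acetate, 0.01% Tween-20, 0.05% BSA. qHTS titration; luminescence read by CCD imager.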
GPT2 inh: blocks human glutamate pyruvate transaminase 2. Q8TD30. Recombinant GPT2, coupled pyruvate oxidase/HRP Amplex Red fluorescence. Potency, µM (top dose mostly 57.7 µM), for the others: at the top dose activity change, negative = inhibition, usual class: inhibitors. 100,000 tested, 0.25% active. AID 1671188; also: nearly all actives have a fitted effect of over 60% in size
Target sequence (Q8TD30 whole entry, looked up): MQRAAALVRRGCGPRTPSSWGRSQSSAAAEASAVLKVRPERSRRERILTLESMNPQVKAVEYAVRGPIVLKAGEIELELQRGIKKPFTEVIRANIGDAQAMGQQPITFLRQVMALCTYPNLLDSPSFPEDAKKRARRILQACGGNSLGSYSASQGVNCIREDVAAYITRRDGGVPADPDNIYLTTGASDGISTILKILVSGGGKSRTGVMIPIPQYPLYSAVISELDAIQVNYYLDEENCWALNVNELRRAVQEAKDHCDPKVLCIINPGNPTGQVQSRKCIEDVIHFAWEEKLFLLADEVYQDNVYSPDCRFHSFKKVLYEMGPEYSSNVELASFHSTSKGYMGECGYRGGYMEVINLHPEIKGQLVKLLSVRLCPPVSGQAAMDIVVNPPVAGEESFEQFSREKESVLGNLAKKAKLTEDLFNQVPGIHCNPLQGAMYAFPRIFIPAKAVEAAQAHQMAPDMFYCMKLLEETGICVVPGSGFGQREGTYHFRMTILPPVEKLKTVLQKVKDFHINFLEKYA
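Fluorescence of coupled pyruvate oxidase/HRP/Amplex Red system (50uM Amplex, 30 min, dark) reports pyruvate formed by GPT2. Enzyme reaction: 10ng/uL GPT2, 2mM L-alanine, 250uM a-KG, 30 min room temperature, pH 7.5; 50uM AOA control.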
HEK cytotox: cytotoxic compounds in HEK 293 cells; HEK 293 viability, ATP luminescence (CellTiter-Glo), 48-72 h; Potency, µM (top dose mostly 115 µM), for the others: at the top dose activity change, negative = cytotoxicity, hits mostly inhibitors; 94,000 tested, 6.6% active; also: nearly all actives have a fitted effect of over 60% in size
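HEK 293 cells seeded at 250 cells/well were exposed to compound for 48 or 72 hr at 37 degree Celsius. Viability taken as ATP content by CellTiter-Glo luminescence.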
Active calls of the source: *; i = inactive; ? = inconclusive; nt = not tested or not shown; [ ] = another dose, or the depositor's remark. Unless noted, calls follow the shape of the dose curve; as a rule, active = well fitted curve in the direction sought with a large enough effect; inconclusive = small, poorly fitted or top-dose-only effect, or another doubt; inactive = no such curve, though single readings can be large; an effect the other way counts as inactive or inconclusive. % is scaled to controls: 0 for no effect and ±100 for the full control effect; potency is read from the fitted curve at half-maximal effect.

SMILES | NIH3T3 tox | hNpr1 antagonist | Luciferase inh | GPT2 inh | HEK cytotox
COc1ccccc1NC(=O)c1cc2c(n1C)CCN(Cc1ccc(F)cc1)C2 | ? | 6% | 16µM* | -9% | 32µM*
O=C(NCc1ccc(Cl)cc1)C1CCN(c2nccc(Nc3ccccc3F)n2)CC1 | 28µM* | nt | nt | 4% | 18µM*
Cc1nc2c(s1)C[C@]1(C)CCC([C@H](C)C(=O)N3CCOCC3)[C@H](O)[C@H]1[C@@H]2C (some centres undefined) | -18%[138 µM] | 2%[70.6 µM] | i | -4%[88.5 µM] | -12%[172 µM]
COc1ccccc1NC(=O)Cn1c(-c2ccc(F)cc2)nc(C)cc1=O | -14% | -6% | i | -21% | ?
Cn1cc(CN2CCOc3cc([S+](=O)([O-])Nc4cccnc4)ccc3C2)cn1 | 100µM* | 6%[70.6 µM] | i | 0%[88.5 µM] | 3%[172 µM]
Cn1nc(C2CCCN(C(=O)c3ccco3)C2)n(C2CCCC2)c1=O (centres undefined) | ? | nt | nt | 1% | i
CN(C)c1ncc2c(n1)C(C)(C(=O)Nc1ccncc1)CCC2 (centres undefined) | 10µM* | -2%[70.6 µM] | i | -6%[88.5 µM] | ?
CNC(=O)c1cccc(-c2cnc3[nH]cc(CC(=O)N4CCCC4)c3c2)c1 | ? | -9%[70.6 µM] | i | i | ?
CCCc1ccc(S(=O)(=O)N2CCCC(Cn3c(C)nc4cccnc43)C2)cc1 (centres undefined) | ? | ? | i | i | ?
CC(=O)c1cccc(NC(=O)Cn2c(N3CCc4ccccc4C3)nc(C)cc2=O)c1 | ? | -22% | i | -1% | 45µM*
O=C1COCC2(CN(Cc3ccsc3)C2)CN1Cc1cccc(OC(F)(F)F)c1 | 45µM* | -19%[70.6 µM] | i | -7%[88.5 µM] | 63µM*
COc1ccc2cc1Nc1ccc(cc1)C[C@H](NCc1cccc(O)c1)C(=O)N(C)[C@@H](C(=O)Nc1ccccc1)C2 | ? | -30% | i | -21% | ?
CNC(=O)CCn1ncc2cc(OCc3ccccc3-c3ccccc3F)ccc21 | 79µM* | -20%[70.6 µM] | ? | 1%[88.5 µM] | 100µM*
Cc1ccc(NC(=O)C2CCc3nnc(-c4cccc(C(F)(F)F)c4)n32)cc1 (centres undefined) | ? | nt | nt | i | ?
O=C(NCc1ccccc1F)C1CCCCN1Cc1ccc(-c2cccs2)cc1 (centres undefined) | ? | nt | nt | -7% | ?
COCC(=O)N1CCN(c2nccc(Nc3ccc(OC)cc3)n2)CC1 | ? | nt | nt | i | ?
CNC(=O)c1cc(C)cc2onc(C3CCCN3C(=O)Cc3ccccc3)c12 (centres undefined) | -18% | nt | nt | nt | 2%
Fc1ccc2c(c1)nc1n2[C@@H](CNC2CCC2)COC1 | 71µM* | 2%[70.6 µM] | i | i | ?
O=C(c1ccccc1)N1CCC(n2cc(-c3nc(-c4ccccc4)no3)nn2)CC1 | 40µM* | 0% | i | i | ?
CNC(=O)c1ccc(NC(=O)c2nc(C(O)c3ccccc3F)oc2C)cc1 (centres undefined) | -33%[138 µM] | -1%[70.6 µM] | i | 0%[88.5 µM] | ?
Cc1ccc(Cn2c(C3CCN(C(=O)Cc4ccccc4)CC3)n[nH]c2=O)cc1 | -8% | 5% | i | -3% | -7%
OC(c1nc(Nc2cccc(F)c2)n[nH]1)C1CC1 (centres undefined) | 112µM* | 3%[70.6 µM] | ? | i | 0%[230 µM]
CNC(=O)c1cc(C)nc2onc(C3CCN(C(=O)Nc4ccc(Cl)cc4)CC3)c12 | -31% | nt | nt | nt | -10%
O=C1Cc2c(-c3ccccc3)n[nH]c2CN1CCOc1ccccc1 | ? | 13µM* | ? | -6%[88.5 µM] | -7%[172 µM]
CCOC(=O)C1(Cc2ccc(Cl)cc2)CCN(Cc2ccc(OC)cc2O)CC1 | ? | ? | i | -11% | ?
SMILES | NIH3T3 tox | hNpr1 antagonist | Luciferase inh | GPT2 inh | HEK cytotox
O=C(NCCOc1cccnc1)c1cn(Cc2cccc(C(F)(F)F)c2)nn1 | ? | -1% | i | -11% | 28µM*
CN1C[C@@H](NC(=O)CC(C)(C)CC(=O)O)C[C@H]1c1nc(-c2ccc3c(c2)OCO3)no1 | -1%[174 µM] | 4%[70.6 µM] | 50µM* | -1%[88.5 µM] | 2%[172 µM]
CNC(=O)c1cc(C2CC2)nc2c1c(C1CCCN1C(=O)c1ccccc1C)nn2C (centres undefined) | -22% | nt | nt | nt | 0%
COc1cccc(CNC[C@H]2O[C@H](Cc3cc(CN4CCOCC4)on3)CC[C@@H]2O)c1 | 0%[174 µM] | 0%[70.6 µM] | i | -4%[88.5 µM] | -22%[172 µM]
Cc1ccc(-c2cn3c(n2)N(C(=O)c2nc4ncccn4n2)CCC3)cc1 | -16% | 5% | i | 2% | 40µM*
CC(C)(C)c1nnc2ccc(C(=O)NC3CC3)cn12 | 0%[138 µM] | nt | nt | -12%[88.5 µM] | -2%[172 µM]
Cc1nnc2ccc(N3CCN(C(=O)c4ccccc4F)CC3)nn12 | -28% | nt | nt | nt | -10%
C=C(C(=O)O)[C@@H]1CC[C@@]2(C)CC[C@@H](O)C(=C)C2C1 (some centres undefined) | nt | nt | nt | i | nt
CC(=O)NCCC(=O)N1CCOc2c(O)cc(-c3cccc(Cl)c3)cc2C1 | -29% | 4% | i | 1% | ?
O=C(NC1CC1)C1CCN(C(=O)c2ncn3c2COC(c2ccc(F)cc2)C3)CC1 (centres undefined) | i | 3% | 35µM* | -2% | 8%
CN1CCc2cc(Cl)c(O)cc2[C@@H](c2cccc3c2OCC3)C1 | nt | nt | nt | 2% | nt
O=C1Nc2ccccc2CC12CCCN2Cc1ccc(C(F)(F)F)cc1 (centres undefined) | ? | nt | nt | -13% | 45µM*
CC(C)c1ccc(CN2CC(CNC(=O)c3cnn(C)c3)C3(C2)CN(c2ccccc2)C3)cc1 (centres undefined) | ? | -3% | i | i | 79µM*
O=C(Cc1cccc(Cl)c1)NC1CCCN(c2ccc3nnc(C4CC4)n3n2)C1 (centres undefined) | -25% | nt | nt | nt | -14%
COc1ccc(Nc2ccnc(N3CCN(C(=O)Cc4ccc(F)cc4)CC3)n2)cc1 | 25µM* | nt | nt | i | 11µM*
O=C(O)c1cccc(-c2n[nH]c3c2CC(=O)N(CCOc2ccccc2)C3)c1 | ? | -1%[70.6 µM] | i | -13%[88.5 µM] | 2%[172 µM]

Screens as filed in PubChem BioAssay.
